Results: the supplement of paper PMC10849652
The full data set covers some 7,900 targets. This sample favours those with a hit. About 0.6% of all pairs of compound and target were hits.

Assays:
Test in all cases: log2 fold change, soluble protein after heating vs DMSO (PISA); higher = thermal stabilisation; K562 cells, 10 uM, 30 min; active = over 0.2 and 3.5 SD of the protein, either way, in both replicates (recomputed)
[1] = compound: CC[C@@H]1C(=O)N(C)c2cnc(Nc3ccc(C(=O)NC4CCN(C)CC4)cc3OC)nc2N1C1CCCC1
Procedure, shortened: (§1)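 K562 cells at 2×10^6 cells/mL were treated for 30 min with 10 μM compound, and aliquots were heated for 3 min over 48°C-58°C before pooling. Extraction used PBS with 0.5% NP-40 at 4°C, and soluble protein was the supernatant after 21,000xg for 90 min, measured by TMTpro 16plex LC-MS/MS with channel sums equalised. Thermal stability values, relative to control samples and from duplicates, are log2 fold changes.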

volasertib = compound: CC[C@@H]1C(=O)N(C)c2cnc(Nc3ccc(C(=O)N[C@H]4CC[C@H](N5CCN(CC6CC6)CC5)CC4)cc3OC)nc2N1C(C)C [volasertib]
Procedure, shortened: as §1

[2] = compound: CC[C@H](C)N1C=C(C2=C(C=C(C=C21)C3=CN=C(C=C3)N4CCNCC4)C(=O)NCC5=C(C=C(NC5=O)C)C)C
Procedure, shortened: as §1

epoxomicin = compound: CC[C@H](C)[C@@H](C(=O)N[C@@H]([C@@H](C)O)C(=O)N[C@@H](CC(C)C)C(=O)[C@]1(CO1)C)NC(=O)[C@H]([C@@H](C)CC)N(C)C(=O)C [epoxomicin]
Procedure, shortened: as §1

[3] = compound: CCn1c(C(=O)N(C2CC2)C2CC2)cc2c3c(ncn3C)c(Nc3cc(C)n(C)n3)nc21
Procedure, shortened: as §1

[4] = compound: CCn1cc(-c2ccnc3[nH]c(-c4cccc(CN(C)C)c4)cc23)c(-c2ccc(NC(=O)N(C)C)cc2)n1
Procedure, shortened: as §1

[5] = compound: CN(C)CC(=O)Nc1ccc2[nH]c(=O)c3ccccc3c2c1
Procedure, shortened: as §1

rosiglitazone = compound: CN(CCOC1=CC=C(C=C1)C[C@H]2C(=O)NC(=O)S2)C3=CC=CC=N3 (racemic) [rosiglitazone]
Procedure, shortened: as §1

[6] = compound: CN1C2=C(C3=C1C(=O)N(N=C3)CC4=CC(=CC=C4)N)SC(=C2)S(=O)C
Procedure, shortened: as §1

[7] = compound: CN1CCC(CNc2ccc3ncc(-c4cccc(OC(F)(F)F)c4)n3n2)CC1
Procedure, shortened: as §1

Measured: log2 fold change

TMBIM1 (UniProt Q969X1)
UniProt Q969X1, sequence (Q969X1 whole entry, looked up): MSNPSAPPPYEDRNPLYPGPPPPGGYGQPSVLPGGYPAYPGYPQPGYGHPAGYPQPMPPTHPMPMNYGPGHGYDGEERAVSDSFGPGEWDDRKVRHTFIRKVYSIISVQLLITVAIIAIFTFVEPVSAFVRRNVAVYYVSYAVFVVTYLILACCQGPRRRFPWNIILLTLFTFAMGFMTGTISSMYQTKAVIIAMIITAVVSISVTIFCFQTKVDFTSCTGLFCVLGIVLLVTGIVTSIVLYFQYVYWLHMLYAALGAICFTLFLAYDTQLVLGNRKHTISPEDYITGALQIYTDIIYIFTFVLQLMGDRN
inactive: [1] 0.086 | volasertib 0.002 | [2] -0.014 | epoxomicin -0.033 | [3] 0.034 | [4] 0.044 | [5] 0.029 | rosiglitazone -0.013 | [6] -0.035 | [7] -0.03

SLC35F6 (UniProt Q8N357)
UniProt Q8N357, sequence (Q8N357 whole entry, looked up): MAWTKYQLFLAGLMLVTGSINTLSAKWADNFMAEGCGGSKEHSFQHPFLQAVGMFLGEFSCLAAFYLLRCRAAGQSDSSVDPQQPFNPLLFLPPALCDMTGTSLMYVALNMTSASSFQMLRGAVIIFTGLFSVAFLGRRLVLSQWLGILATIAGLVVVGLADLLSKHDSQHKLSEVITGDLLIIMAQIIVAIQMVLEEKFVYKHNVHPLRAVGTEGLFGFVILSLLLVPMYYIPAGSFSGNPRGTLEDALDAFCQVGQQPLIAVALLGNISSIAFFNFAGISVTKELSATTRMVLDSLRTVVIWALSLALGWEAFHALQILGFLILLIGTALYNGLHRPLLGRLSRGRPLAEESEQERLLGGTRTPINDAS
inactive: [1] -0.099 | volasertib -0.053 | [2] 0.087 | epoxomicin 0.021 | [3] 0.11 | [5] 0.034 | rosiglitazone 0.047 | [6] -0.029

TACC2 (UniProt O95359)
inactive: [1] -0.013 | volasertib -0.048 | [2] 0.014 | [3] 0.012 | [4] 0.041 | [5] -0.069 | rosiglitazone 0.039 | [6] 0 | [7] -0.044

SYNE2 isoform 2 (UniProt Q8WXH0)
inactive: [1] 0.039 | volasertib -0.025 | [2] -0.145 | [3] -0.181 | [4] -0.274 | [5] -0.044 | rosiglitazone 0.053 | [6] -0.021 | [7] -0.025

TBC1D5 isoform 2 (UniProt Q92609)
active: [1] -0.397 | volasertib -0.854 | [7] -0.375
inactive: [2] 0.113 | epoxomicin 0.069 | [3] -0.076 | [4] -0.016 | [5] 0.039 | rosiglitazone 0.022 | [6] 0.021

SUN1 isoform 9 (UniProt O94901)
UniProt O94901, sequence (O94901 whole entry, looked up): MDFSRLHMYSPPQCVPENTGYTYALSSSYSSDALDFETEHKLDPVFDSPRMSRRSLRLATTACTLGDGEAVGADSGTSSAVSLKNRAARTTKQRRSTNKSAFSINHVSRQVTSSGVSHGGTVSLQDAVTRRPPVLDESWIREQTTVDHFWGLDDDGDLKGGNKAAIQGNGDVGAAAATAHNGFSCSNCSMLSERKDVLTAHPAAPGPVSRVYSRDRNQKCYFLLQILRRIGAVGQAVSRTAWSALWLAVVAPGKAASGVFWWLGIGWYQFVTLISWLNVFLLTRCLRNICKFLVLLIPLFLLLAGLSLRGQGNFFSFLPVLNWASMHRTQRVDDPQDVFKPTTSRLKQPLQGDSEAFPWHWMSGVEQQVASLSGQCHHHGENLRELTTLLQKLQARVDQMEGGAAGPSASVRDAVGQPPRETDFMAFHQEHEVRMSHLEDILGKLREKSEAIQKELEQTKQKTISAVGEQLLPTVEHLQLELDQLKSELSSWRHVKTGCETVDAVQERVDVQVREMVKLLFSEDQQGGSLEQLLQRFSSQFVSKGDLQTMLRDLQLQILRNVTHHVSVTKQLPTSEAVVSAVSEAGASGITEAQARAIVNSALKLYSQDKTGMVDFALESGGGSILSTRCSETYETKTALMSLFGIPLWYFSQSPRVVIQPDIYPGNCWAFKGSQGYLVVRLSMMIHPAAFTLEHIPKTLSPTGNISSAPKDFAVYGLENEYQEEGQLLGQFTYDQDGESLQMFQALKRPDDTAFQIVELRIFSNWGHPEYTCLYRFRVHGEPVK
inactive: [1] 0.13 | volasertib 0.018 | [2] -0.065 | epoxomicin -0.021 | [3] 0.027 | [4] 0.135 | [5] 0.002 | [6] 0.037 | [7] -0.111

SRCAP (UniProt Q6ZRS2)
inactive: [1] 0.068 | volasertib -0.207 | [2] -0.059 | [3] 0.066 | [4] -0.041 | [5] 0.121 | rosiglitazone 0.01 | [6] -0.001 | [7] -0.006

SMAP (UniProt O00193)
UniProt O00193, sequence (O00193 whole entry, looked up): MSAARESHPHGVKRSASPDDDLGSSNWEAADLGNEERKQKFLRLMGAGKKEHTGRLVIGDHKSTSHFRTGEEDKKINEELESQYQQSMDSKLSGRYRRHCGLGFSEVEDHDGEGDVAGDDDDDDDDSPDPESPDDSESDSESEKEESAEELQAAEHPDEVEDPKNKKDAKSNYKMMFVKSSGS
inactive: [1] -0.024 | volasertib 0.023 | [2] -0.043 | epoxomicin 0.06 | [3] -0.02 | [4] 0.014 | [5] -0.011 | rosiglitazone -0.038 | [6] -0.088 | [7] -0.045

SRSF7 (UniProt Q16629)
UniProt Q16629, sequence (Q16629 whole entry, looked up): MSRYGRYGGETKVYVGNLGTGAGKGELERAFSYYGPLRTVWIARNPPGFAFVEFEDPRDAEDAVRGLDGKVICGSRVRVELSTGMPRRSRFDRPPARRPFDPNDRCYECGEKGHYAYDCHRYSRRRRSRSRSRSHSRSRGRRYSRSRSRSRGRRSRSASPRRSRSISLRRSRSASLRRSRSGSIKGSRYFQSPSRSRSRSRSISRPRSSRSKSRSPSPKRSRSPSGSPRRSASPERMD
inactive: [1] 0.18 | volasertib 0.215 | [2] -0.039 | epoxomicin -0.171 | [3] 0.03 | [4] 0.181 | [5] -0.085 | rosiglitazone -0.172 | [6] 0.218 | [7] 0.175

SMARCA5 (UniProt O60264)
inactive: [1] -0.242 | volasertib -0.333 | [2] 0.045 | epoxomicin 0.092 | [3] -0.088 | [4] -0.06 | [5] 0.053 | rosiglitazone -0.003 | [6] 0.121 | [7] 0.076

SP3 (UniProt Q02447)
UniProt Q02447, sequence (Q02447 whole entry, looked up): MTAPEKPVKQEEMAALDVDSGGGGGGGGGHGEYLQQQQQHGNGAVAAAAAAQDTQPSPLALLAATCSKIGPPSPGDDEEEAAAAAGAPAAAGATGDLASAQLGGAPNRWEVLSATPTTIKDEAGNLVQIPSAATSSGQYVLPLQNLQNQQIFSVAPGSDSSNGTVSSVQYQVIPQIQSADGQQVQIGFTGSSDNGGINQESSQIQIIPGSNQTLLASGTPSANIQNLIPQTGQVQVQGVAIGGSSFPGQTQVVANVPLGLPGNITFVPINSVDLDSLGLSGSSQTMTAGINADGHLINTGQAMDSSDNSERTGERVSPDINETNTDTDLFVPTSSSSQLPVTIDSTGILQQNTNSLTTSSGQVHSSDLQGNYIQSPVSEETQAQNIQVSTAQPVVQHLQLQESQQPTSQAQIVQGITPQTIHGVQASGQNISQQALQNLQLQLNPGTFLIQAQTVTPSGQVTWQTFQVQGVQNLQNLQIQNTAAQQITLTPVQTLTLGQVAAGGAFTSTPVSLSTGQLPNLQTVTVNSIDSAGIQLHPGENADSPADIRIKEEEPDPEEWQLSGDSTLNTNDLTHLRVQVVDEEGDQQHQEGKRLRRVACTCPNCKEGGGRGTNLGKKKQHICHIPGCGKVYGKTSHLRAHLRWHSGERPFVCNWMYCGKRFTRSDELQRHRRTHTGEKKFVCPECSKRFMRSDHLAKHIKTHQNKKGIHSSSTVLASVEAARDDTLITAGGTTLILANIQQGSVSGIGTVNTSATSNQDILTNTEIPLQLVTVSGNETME
inactive: [1] 0.03 | volasertib 0.104 | [2] -0.019 | epoxomicin -0.194 | [3] 0.025 | [4] 0.068 | [5] -0.074 | rosiglitazone -0.062 | [6] 0.058 | [7] 0.028

TBP (UniProt P20226)
UniProt P20226, sequence (P20226 whole entry, looked up): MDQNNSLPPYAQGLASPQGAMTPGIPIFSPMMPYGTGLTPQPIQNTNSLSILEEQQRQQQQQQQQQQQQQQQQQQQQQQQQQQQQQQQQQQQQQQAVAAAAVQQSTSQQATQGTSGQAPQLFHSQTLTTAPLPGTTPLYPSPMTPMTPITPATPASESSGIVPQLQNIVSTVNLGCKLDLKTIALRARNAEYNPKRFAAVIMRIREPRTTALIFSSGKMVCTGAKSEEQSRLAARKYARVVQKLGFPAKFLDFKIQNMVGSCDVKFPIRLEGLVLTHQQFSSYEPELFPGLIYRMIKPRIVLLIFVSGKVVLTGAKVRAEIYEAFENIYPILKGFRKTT
inactive: [1] 0.087 | volasertib 0.073 | [2] 0.095 | epoxomicin -0.332 | [5] -0.227 | rosiglitazone -0.035 | [6] 0.001

SYNE1 (UniProt Q8NF91)
inactive: [1] -0.01 | [2] -0.048 | epoxomicin 0.047 | [3] -0.142 | [4] -0.113 | [5] 0.042 | rosiglitazone 0.031 | [6] 0.051 | [7] -0.208

SMARCB1 (UniProt Q12824)
UniProt Q12824, sequence (Q12824 whole entry, looked up): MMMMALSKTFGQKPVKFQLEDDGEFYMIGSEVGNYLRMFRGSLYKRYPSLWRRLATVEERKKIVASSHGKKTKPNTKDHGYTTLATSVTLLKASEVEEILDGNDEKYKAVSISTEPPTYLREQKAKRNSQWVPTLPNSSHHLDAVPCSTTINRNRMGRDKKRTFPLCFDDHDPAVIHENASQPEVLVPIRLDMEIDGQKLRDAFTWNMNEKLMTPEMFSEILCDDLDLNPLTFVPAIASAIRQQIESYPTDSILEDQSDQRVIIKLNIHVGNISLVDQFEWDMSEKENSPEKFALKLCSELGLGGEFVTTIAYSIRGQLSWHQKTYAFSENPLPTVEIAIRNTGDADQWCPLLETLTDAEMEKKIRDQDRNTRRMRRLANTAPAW
inactive: [1] -0.058 | [4] 0.053 | [5] -0.116 | [6] 0.127 | [7] -0.222

SREBF1 isoform 4 (UniProt P36956)
UniProt P36956, sequence (P36956 whole entry, looked up): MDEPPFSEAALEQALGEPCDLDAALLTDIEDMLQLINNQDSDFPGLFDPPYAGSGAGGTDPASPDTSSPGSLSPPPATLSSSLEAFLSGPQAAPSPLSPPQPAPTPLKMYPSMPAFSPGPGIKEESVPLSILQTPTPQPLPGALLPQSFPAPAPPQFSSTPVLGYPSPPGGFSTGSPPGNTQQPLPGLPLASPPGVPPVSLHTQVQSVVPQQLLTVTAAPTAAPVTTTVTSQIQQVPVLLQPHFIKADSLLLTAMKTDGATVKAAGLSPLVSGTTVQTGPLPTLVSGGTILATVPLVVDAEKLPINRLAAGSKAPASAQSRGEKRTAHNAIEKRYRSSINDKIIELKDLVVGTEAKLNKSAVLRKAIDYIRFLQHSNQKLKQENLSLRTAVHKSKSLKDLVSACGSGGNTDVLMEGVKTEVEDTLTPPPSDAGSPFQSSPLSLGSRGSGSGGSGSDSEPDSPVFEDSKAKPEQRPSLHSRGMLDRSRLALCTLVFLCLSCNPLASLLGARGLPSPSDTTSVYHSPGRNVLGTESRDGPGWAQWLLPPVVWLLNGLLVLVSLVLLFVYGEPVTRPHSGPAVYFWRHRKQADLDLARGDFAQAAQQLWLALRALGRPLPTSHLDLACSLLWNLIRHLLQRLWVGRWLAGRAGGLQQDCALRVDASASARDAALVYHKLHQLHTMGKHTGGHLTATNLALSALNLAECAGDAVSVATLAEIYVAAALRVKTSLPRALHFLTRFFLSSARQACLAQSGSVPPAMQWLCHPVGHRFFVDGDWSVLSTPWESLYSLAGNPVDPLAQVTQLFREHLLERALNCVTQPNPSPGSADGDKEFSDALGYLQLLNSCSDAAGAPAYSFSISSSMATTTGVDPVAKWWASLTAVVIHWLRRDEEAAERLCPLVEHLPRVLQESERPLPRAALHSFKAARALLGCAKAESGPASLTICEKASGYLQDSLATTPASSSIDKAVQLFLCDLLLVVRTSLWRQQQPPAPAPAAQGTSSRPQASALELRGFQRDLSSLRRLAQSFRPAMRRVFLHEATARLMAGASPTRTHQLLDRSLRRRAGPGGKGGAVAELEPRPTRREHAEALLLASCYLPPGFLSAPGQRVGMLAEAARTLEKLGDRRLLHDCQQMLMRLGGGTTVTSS
inactive: [1] -0.511 | epoxomicin -0.035 | [3] -0.047 | rosiglitazone 0.025 | [6] 0.198

SSB (UniProt E7ERC4)
inactive: [4] -0.076 | [5] -0.154 | [6] -0.34 | [7] 0.266

STARD3 (UniProt Q14849)
UniProt Q14849, sequence (Q14849 whole entry, looked up): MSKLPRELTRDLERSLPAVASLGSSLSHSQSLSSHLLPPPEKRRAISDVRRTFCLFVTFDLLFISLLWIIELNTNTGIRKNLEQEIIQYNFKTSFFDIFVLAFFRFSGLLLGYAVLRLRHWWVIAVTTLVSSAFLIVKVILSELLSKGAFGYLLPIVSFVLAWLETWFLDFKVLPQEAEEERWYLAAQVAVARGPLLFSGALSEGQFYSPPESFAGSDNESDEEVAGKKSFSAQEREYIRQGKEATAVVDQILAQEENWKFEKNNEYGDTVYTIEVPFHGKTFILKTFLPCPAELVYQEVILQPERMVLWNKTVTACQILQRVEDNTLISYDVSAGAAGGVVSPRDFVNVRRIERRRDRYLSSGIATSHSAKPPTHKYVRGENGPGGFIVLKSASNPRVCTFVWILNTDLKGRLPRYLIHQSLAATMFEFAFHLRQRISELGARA
inactive: volasertib 0.115 | [2] 0.091 | epoxomicin -0.019 | [3] 0.053 | [4] 0.039 | [5] -0.037 | rosiglitazone 0.024 | [6] -0.064
active: [7] -0.386
